Data taken from the supplement of paper PMC10338343.
± gives the standard deviation.

Assays:
[1] = tested on: MILI (PIWIL2) piRISC loaded with piRNA #1 (26 nt); assay: pre-steady-state target cleavage rate (min^-1); guide: piRNA #1 5'p-UGAGGUAGUAGGUUGUAUAGUAUCCA; higher = faster piRNA-guided slicing of the target; details: auxiliary factor: 500 nM mouse GTSF1
Outline: (§1)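 Sequencing of uncleaved targets, normalised to depth and to weakly complementary targets, was the readout of this Cleave-'n-Seq assay. A transcribed, DNA-blocked target RNA library (0.1 nM) was mixed with 1 nM active affinity-purified piRISC carrying one synthetic guide, with or without 500 nM GTSF1 partner protein, in HEPES–potassium acetate buffer at 33 °C for 0–8 or 0–960 min. Three trials were pooled, k3 was capped at 0.0001 min^-1, and a burst-and-steady-state fit gave the pre-steady-state cleavage rate.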

[2] = tested on: EfPiwi piRISC loaded with piRNA #1 (26 nt); assay: pre-steady-state target cleavage rate (min^-1); auxiliary factor: 500 nM Ephydatia muelleri Gtsf1; guide: piRNA #1 5'p-UGAGGUAGUAGGUUGUAUAGUAUCCA; MIWI and MILI are mouse PIWI proteins and EfPiwi is from a freshwater sponge; tags in brackets are library labels; higher = faster piRNA-guided slicing of the target
Outline: as §1

Sequence | pre-steady-state target cleavage rate [1] | pre-steady-state target cleavage rate [2]
GGAGACGAUAGUUUACAACCUACUACCUCA | 0.129 ± 0.01 | 0.0165 ± 0.0088
GGAGUGCAUACUAUACAACCUAGUACCUCA | 0.0477 ± 0.0091 | 0.00414 ± 0.0018
GGAGACGUUAGUAUACAACCUACUACCUCA | 0.119 ± 0.013 | 0.00686 ± 0.0036
GGAGAGCGAUACUAUACAACCUACUACCUCA | 0.249 ± 0.02 | 0.0132 ± 0.006
GGAGUGCAUACUAUACAACCUACUAGCUCA | 0.0656 ± 0.0098 | 0.00282 ± 0.0024
GGAGACGACACUAUACAACCUACUACCUCA | 0.214 ± 0.025 | 0.114 ± 0.038
GGAGUGGAUACAAUACAACCUAGUACCUCA | 0.0718 ± 0.013 | 0.00305 ± 0.0021
GGAGACCUAACUAUACAACCUACUACCUCCA | 0.123 ± 0.021 | 0.015 ± 0.0066
GGAGACGAUACAUAUACAACCUACUACCUCA | 0.111 ± 0.013 | 0.00804 ± 0.0033
GGAGAGGAUACUAUACAACCUACUGACCUCA | 0.077 ± 0.013 | 0.00473 ± 0.002
GGAGACGAUAGUAAACAACCUACUACCUCA | 0.134 ± 0.01 | 0.00554 ± 0.004
GGAGACCUUACUAUACAACCUACUACCCA | 0.0955 ± 0.016 | 0.00518 ± 0.0043
GGAGAGGAUACUAUCACAACCUACUACCUCA | 0.136 ± 0.011 | 0.0777 ± 0.031
GGAGAGGAUAAUAUACAACCUACUACCUCA | 0.135 ± 0.01 | 0.00772 ± 0.0036
GGAGAGCAAACUAUACAACCUACUACCUCA | 0.113 ± 0.019 | 0.0127 ± 0.0059
GGAGUGGAUACUAUACACCCUACUACCUCA | 0.0921 ± 0.0066 | 0.0673 ± 0.023
GGAGUGGUUACAAUACAACCUACUACCUCA | 0.172 ± 0.011 | 0.00789 ± 0.0035
GGAGUGGAUACUAUACUACCUAGUACCUCA | 0.0719 ± 0.013 | 0.00311 ± 0.0019
GGAGACCAUAAUAUACAACCUACUACCUCA | 0.0982 ± 0.013 | 0.0856 ± 0.03
GGAGAGGAUCUAUACAACCUACUACCUCA | 0.171 ± 0.013 | 0.00612 ± 0.0048
